# High-throughput results from PubChem BioAssay.
# TSHR agonist: agonists of human thyroid stimulating hormone receptor. P16473. Potency, µM (titrated, usually from 57.1 µM), for inactives: at the highest dose activation, actives largely listed as activators. HEK293-CNG-TSHR cells (CNG channel as cAMP sensor), membrane potential dye, cAMP. actives 0.48% (n = 73,000); active = well fitted activation curve with a large enough effect in the main read-out, with a control signal flat, not every such curve was filed as active; inconclusive = small, poorly fitted or top-dose-only effect, or a change in a side signal; inactive = no such curve, though single readings can be large or run the other way; % of control where 0% means no effect;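 also: the control signal comes from parental cells without the receptor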
# Target sequence (P16473 whole entry, looked up): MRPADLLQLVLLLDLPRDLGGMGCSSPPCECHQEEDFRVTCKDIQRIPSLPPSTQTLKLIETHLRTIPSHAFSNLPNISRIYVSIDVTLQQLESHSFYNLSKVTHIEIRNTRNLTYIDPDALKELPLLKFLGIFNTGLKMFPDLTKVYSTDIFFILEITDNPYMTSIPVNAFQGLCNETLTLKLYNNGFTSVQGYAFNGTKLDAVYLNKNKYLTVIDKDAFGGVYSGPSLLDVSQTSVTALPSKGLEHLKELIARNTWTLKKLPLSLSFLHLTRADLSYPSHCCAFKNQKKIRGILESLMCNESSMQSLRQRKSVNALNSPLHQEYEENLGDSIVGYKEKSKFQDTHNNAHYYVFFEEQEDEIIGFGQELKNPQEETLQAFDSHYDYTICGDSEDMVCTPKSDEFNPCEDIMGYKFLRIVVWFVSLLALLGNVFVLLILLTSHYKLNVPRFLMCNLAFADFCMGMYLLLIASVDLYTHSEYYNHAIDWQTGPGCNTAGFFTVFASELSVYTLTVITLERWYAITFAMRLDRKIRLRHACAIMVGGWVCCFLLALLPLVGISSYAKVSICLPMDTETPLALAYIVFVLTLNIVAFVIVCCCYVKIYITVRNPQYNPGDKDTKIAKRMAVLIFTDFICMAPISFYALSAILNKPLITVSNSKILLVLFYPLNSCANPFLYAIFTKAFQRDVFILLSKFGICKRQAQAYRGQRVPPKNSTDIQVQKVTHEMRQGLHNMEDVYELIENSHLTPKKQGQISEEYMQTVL
#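 HEK 293 cells stably expressing TSHR and a cAMP-gated CNG channel; parental CNG-only cells as counterscreen. Cells preloaded 60 min with membrane potential dye plus 100 uM RO 20-1724, then compound 30 min; fluorescence read at 590 nm.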
# CRE-bla Fsk: modulators of forskolin-stimulated CRE signaling in CHO cells | CHO CRE-bla reporter (cAMP response element driving beta-lactamase), forskolin EC10, beta-lactamase ratio | Potency, µM (top dose mostly 38.2 µM), for the others: top-dose activity change, negative = inhibition, usual class: activators | actives 2.5% (n = 71,000) | AID 662; active = well fitted activation curve with a large enough effect in the signal ratio, with a control signal flat, not every such curve was filed as active; inconclusive = small, poorly fitted or top-dose-only effect, or effect the other way, or a change in a side signal; the % refers to the signal ratio; also: % of control where 0% means no effect
#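 qHTS titration format; CRE-bla CHO reporter; stimulus EC10 NKH 477, a water-soluble forskolin. Read: CCF4 460/530 nm ratio. Potency expressed as AC50 for activators or inhibitors.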
# HEK293 cAMP ctrl: parental HEK293 cAMP activation (counter-screen) | AID 938 | Potency, µM (doses to about 57.1 µM), inactives show at the highest dose activation, most hits filed as activators | parental HEK293 CNG cAMP sensor, membrane potential fluorescence | actives 2.5% (n = 73,000); also: % of control where 0% means no effect; nearly all actives have a fitted effect of over 55% in size
#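 Counterscreen for endogenous-receptor signalling: CNG-channel HEK 293 cells report cAMP rise by membrane depolarization. After 60 min dye equilibration with 100 uM RO 20-1724, compounds incubated 30 min before bottom-read fluorescence at 590 nm.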
# ERK AVP inh: blocks ERK signaling stimulated by vasopressin; HEK293-V1b, vasopressin-stimulated pERK AlphaScreen; Potency, µM (doses to about 57.5 µM), for the others: top-dose activity, negative = inhibition, hits mostly inhibitors; actives 0.99% (n = 72,000); also: % is scaled to controls: 0 for no effect and ±100 for the full control effect; nearly all actives have a fitted effect of over 55% in size
#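 V1b-HEK293 cells; cpd 30 min 37C; 25 nM vasopressin 5 min; lyse 10 min; AlphaScreen beads 5 hr RT. Normalized to DMSO basal and 25 nM vasopressin; AC50 by Hill fit.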
# The depositor's hits bear a star; ? = inconclusive; . = no result shown; ! = a repeat was not active; [ ] = another dose, or the depositor's remark. This is a sample that favours compounds with a hit; in the whole collection about 6% have one here. Unless noted, calls follow the shape of the dose curve; as a rule, active = well fitted curve in the direction sought with a large enough effect; inconclusive = small, poorly fitted or top-dose-only effect, or another doubt; inactive = no such curve, though single readings can be large; an effect the other way counts as inactive or inconclusive. Potency is read from the fitted curve at half-maximal effect.
SMILES,TSHR agonist,CRE-bla Fsk,HEK293 cAMP ctrl,ERK AVP inh
CCc1cc(C(C)=O)c(O)cc1OCCCCCC(C)(C)c1nn[nH]n1,?,.,20µM*,22.7%
CN1CCN(c2nc(-c3ccoc3)nc3ccccc23)CC1,5.01µM*,?,15.1%,?
COC(=O)c1cc2c([nH]c3ccccc32)c(C)n1,0.8%,22.2%,5.3%,31.6µM*
CC(=O)NCCNc1ncnc2ccc(-c3ccc(C(=O)N(C)C)cc3)cc12,1.0%,-5.2%,-18.7%,6.3%
CCOc1cc(-c2cc(-c3ccc(N)cc3)nc(N)c2C#N)ccc1O,-3.9%,2.51µM*,-4.1%,?
COc1ccc(-n2c(=O)c(CCc3ccccc3)nc3cnc(OC)nc32)cc1,?,24.9%,?,-21.0%
COc1ccc(Cl)cc1C(=O)Nc1ccccc1N1CCN(C(=O)C(C)C)CC1,7.2%,12.6µM*,15.6%,-23.4%
CC[C@H]1CN(C)[C@H]2Cc3c([nH]c4ccccc34)C(=O)C[C@H]1[C@H]2C(=O)OC,-0.2%[11.4 µM],-0.8%[7.6 µM],-1.0%[11.4 µM],-14.6%[11.5 µM]
N#Cc1ccc(CN2CC[C@@]3(CCCN(S(=O)(=O)c4ccccc4)C3)C2)cc1,24.2%,-9.6%,29.3%,5.6%
C[C@@]12CC[C@@H]3c4ccc(O)cc4CC[C@H]3[C@H]1C[C@@H](O)[C@H]2O,13.4%[25.6 µM],-7.9%[17.1 µM],-1.0%[25.6 µM],27.0%[25.7 µM]
CCOC(=O)c1c(-c2cccs2)csc1NC(=O)CSc1ncn[nH]1,.,12.2%,27.0%,-14.8%
C/C=C/OC(=O)NC(c1ccccc1)[C@]1(C(C)=O)CCCC1=O (some centres undefined),1.5%[11.4 µM],.,-0.4%[11.4 µM],28.0%[11.5 µM]
C/C(N)=C(/C#N)C(=O)CSc1nnc(COc2ccccc2Cl)o1,-7.0%,8.1%,-10.5%,-2.4%
C=CCn1c(N)c(C(=O)OC(C)CC)c2nc3ccccc3nc21 (centres undefined),3.7%,12.6µM*,26.1%,-18.6%
NCCCCCc1nnc(SCC(=O)Nc2cccc(Cl)c2)o1,15.8µM*,?,3.6%,-10.0%
O=c1c(-c2ccccc2)nc2cnc(N3CCOCC3)nc2n1C[C@H]1CCCO1,13.2%,2µM*,15.9%,10.7%
C[C@@H](C(=O)NCc1ccccc1)[C@@H]1C[C@@]1(C)[C@@H](NC(=O)OCc1ccccc1)c1ccccc1,5.7%,-4.8%,11.6%,-2.5%
O=S(=O)(NCc1cn2ccsc2n1)c1ccc2c(c1)OCCO2,11.9%[11.4 µM],2.0%,-3.1%,10.4%
CC(C)[C@@H](CC(=O)N[C@@H]1CCCC[C@H]1C(=O)N[C@H](CC(=O)N[C@@H](CCC(=O)O)CC(=O)O)Cc1c[nH]c2ccccc12)NC(=O)C[C@H](Cc1ccccc1)NC(=O)[C@@H]1CCCC[C@H]1N,3.3%,-20.4%,-17.1%,.
CN(C)c1ncc2nc(-c3ccc(Cl)cc3)c(=O)n(C[C@H]3CCCO3)c2n1,-1.6%,3.98µM*,14.6%,5.6%
Cn1c(=O)[nH]c(=O)c2c1nc(CN1CCOCC1)n2CCCc1ccccc1,-1.5%,?,10.0%,.
CCOc1ccccc1NC(=O)N1CCCC1C(=O)Nc1ccc(-n2cnnn2)c(C)c1 (centres undefined),20µM*,-8.6%,-1.9%,5.3%
NNC(=O)[C@@H](O)[C@H](O)[C@H](O)CO,4.7%[11.4 µM],-4.9%[7.6 µM],-1.5%[11.4 µM],-4.0%[11.5 µM]
O=C1c2ccccc2C(=O)N1Cc1ccc2c(c1)OCO2,?,0.1%,?,8.7%
CCOC(=O)c1oc2ccccc2c1CSc1nnnn1-c1ccccc1,?,11.7%,15.8µM*,-20.0%
SMILES,TSHR agonist,CRE-bla Fsk,HEK293 cAMP ctrl,ERK AVP inh
O=C(NCc1ccc(F)cc1)C1CCN(C(=O)NCc2ccccc2)CC1,?,-7.2%,3.98µM*,17.0%
CCNc1ncc2nc(-c3ccc(OC)cc3)c(=O)n(Cc3cccs3)c2n1,1.2%,?,10.8%,-3.5%
CC(C)C[C@@H](CC(=O)N[C@H](CC(=O)N[C@@H]1CCCC[C@H]1C(=O)N[C@H](CC(=O)N[C@@H](CCC(=O)O)CC(=O)O)Cc1c[nH]c2ccccc12)C(C)C)NC(=O)[C@@H]1CCCC[C@H]1N,0.5%,?,-1.9%,.
COC(=O)c1ccc(C)c(NS(=O)(=O)c2ccc(OC)cc2)c1,.,0.501µM*,14.7%[11.4 µM],-5.8%
CCCCCCCCCCCCCCC/C=C\[C@H](O)[C@@H](NC(=O)CCCCCCCCCCCCC)OC (tested in a mixture with another compound),5.2%,-5.9%,4.9%,11.8%
CCOc1cc(-c2c(C#N)c(N)nc3c2CCCC3)ccc1O,?,?,?,16.6%
CCCCCCNC(=O)Nc1ccc(S(=O)(=O)Nc2ccc(CCNC[C@H](O)COc3ccc(O)cc3)cc2)cc1,-34.2%,.,-12.0%,-12.1%
CN1CCN(c2ncnc3ccc(-c4ccccc4C#N)cc23)CC1,24.1%,10µM*,18.8%,-16.0%
CCc1nnc(NC(=O)CSc2nnc(-c3ccoc3C)n2-c2ccccc2)s1,22.4%,?,17.2%,-5.6%
CCn1c(SCCOc2ccc(Cl)cc2)nnc1-c1cccs1,?,-1.7%,31.6µM*,-23.7%
O=C(c1csc2c1CCCC2)N1CCN(c2ncccn2)CC1,14.8%,-0.2%,18.8%,15.1%
CC(C)[C@@H]1OC(=O)C=CC=CC=CC=CC=CC[C@@H](O)[C@H](C)[C@@H](O)C[C@H](O)C[C@H](O)C[C@H](O)C[C@H](O)C[C@H](O)C[C@H](O)C=C[C@@H]1C,-3.6%[11.4 µM],3.9%[7.6 µM],-6.9%[11.4 µM],.
Cn1c(CSCc2ccccc2Cl)nnc1SCC(=O)Nc1nccs1,?,-6.6%,?,?
O=C(Nc1ccc2oc(-c3ccccc3F)nc2c1)c1cncc(Br)c1,-1.2%,0.501µM*,-3.5%,-6.2%
C=CCN1C(=O)/C(=C2/Sc3ccccc3N2C)SC1=Nc1c(C)n[nH]c1C,6.9%,1.58µM*,-16.8%,-1.5%
O=C(Cc1cccs1)NCc1cccs1,-1.9%,-1.1%,5.7%,-7.3%
Cn1c(C(=O)N2CCCc3ccccc32)cc2c(=O)n3ccccc3nc21,18.3%,1.58µM*,0.9%,16.1%
FC(F)(F)c1ccc(N2CCN(c3cc(-c4ccccc4)nc4ncnn34)CC2)nc1,?,11.3%,15.8µM*,0.3%
c1ccc2c(N3CCOCC3)nc(-c3ccoc3)nc2c1,.,5.01µM*,13.5%,-67.0%
CN(C)c1ncc2nc(-c3cn(C)c4ccccc34)c(=O)n(C[C@H]3CCCO3)c2n1,7.9%,2µM*,-14.2%,?
CN(Cc1cccs1)c1ncnc2sccc12,?,-0.6%,15.8µM*,16.7%
Cc1noc(C)c1COC(=O)c1cccc(S(=O)(=O)N2CCCCCC2)c1,?,-1.0%,20µM*,?
COC(=O)C1=CN(C(C)C)C=C(C(=O)OC)C1c1cccc(OC)c1,?,12.6µM*,?,74.2%
CN(C)Cc1ccccc1-c1nc(N2CCOCC2)c2ccccc2n1,?,?,7.94µM*,13.9%
CCOC(=O)c1c(C)n(CC(O)c2ccccc2)c2ccc(O)cc12 (centres undefined),25.1µM*,18.0%,-2.4%,?
On1onc2c3cc(-c4ccccc4)nc3ccc21,-38.8%,?,-28.5%,25.1µM*
CCC/C=C(\CCC)C(NP(=O)(c1ccccc1)c1ccccc1)c1ccc(-c2ccccc2)cc1 (centres undefined),1.2%,0.8%,28.3%,15.6%
O=C(O)CCSCC(=O)c1ccc2c(c1)OCCO2,21.1%,?,13.9%,31.7%
CC[C@]1(O)C[C@H]2CN(CCc3c([nH]c4ccccc34)[C@](C(=O)OC)(c3cc4c(cc3OC)N(C=O)[C@H]3[C@@](O)(C(=O)OC)[C@H](OC(C)=O)[C@@]5(CC)C=CCN6CC[C@]43[C@H]65)C2)C1,7.7%,1.26µM*,14.9%,15.9%
